Test results: PubChem BioAssay AID431 (Sanford-Burnham Center for Chemical Genomics, 2006)
Out of some 63,000 compounds screened, about 1,100 (1.7%) were called active. The sample holds actives, similar compounds and a random draw of the others, so the mix is not that of the screen. Potency and affinity values are given separately. Values without a mark were called inactive.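 How the source made its calls: active means compounds whose percent cytotoxicity in the single-dose primary screen, scaled between solvent and toxic-drug controls, exceeds 50; inactive means the rest.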

assay: viability loss of HPDE-C7K cells – cell-based, fluorescence, HTS, primary screen (AID 431); conditions: HPDE-C7K KRASV12 cells, Alamar Blue viability, 48 h; at 10 µM; active compounds read high;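 further: 0% = DMSO solvent wells and 100% = doxorubicin-treated wells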

Row | SMILES | cytotoxicity
1 | CC(=NC1CCCC1)c1c(C)[nH]n(-c2nc3ccccc3s2)c1=O | -31.1%
2 | c1ccc2c(c1)oc1c(N3CCN(Cc4ccc5c(c4)OCO5)CC3)ncnc12 | 10.1%
3 | COc1ccc(C(=O)N2CCOCC2)cc1Br | -1%
4 | Cc1cc(C)cc(NS(=O)(=O)c2ccc3[nH]cc(C(=O)NCc4ccco4)c(=O)c3c2)c1 | 42.5%
5 | CCOC(=O)Cn1nc(-c2ccc(Cl)cc2)cc1N | 0.5%
6 | COc1ccc(Br)cc1CNc1ccc(O)cc1 | 50% (active)
7 | CCCc1[nH]n(-c2nc3ccccc3s2)c(=O)c1C=NCCN1CCOCC1 | 24.1%
8 | CCCCC(=O)Nc1ccc(C(=O)NCc2ccncc2)cc1 | -7.4%
9 | O=C(CC1(O)C(=O)N(Cc2ccc3c(c2)OCO3)c2ccccc21)c1ccccc1 (stereo not given) | -28%
10 | Cc1n[nH]c(C)c1C(=O)CC1(O)C(=O)N(CCc2ccccc2)c2ccc(Cl)cc21 (stereo not given) | 16.8%
11 | Cc1ccc(S(=O)(=O)N2CCCCC2)cc1C(=O)c1nccn1C | -13.8%
12 | CCOC(=O)c1[nH]c(C)c(C(=O)Nc2ccccc2F)c1C | 37.9%
13 | Cn1c(N2CCCC2)nc2c1c(=O)n(Cc1ccc(Cl)cc1)c(=O)n2C | 26.3%
14 | Cc1cc(N2C(=O)C(=O)/C(=C(/O)c3ccc(F)cc3)C2c2ccc(Cl)cc2)no1 (stereo not given) | 37.6%
15 | Cc1ccc(SCc2nc(-c3ccccc3)no2)cc1 | -10.8%
16 | CC(C)NC(=O)CN1CCN(c2ncccn2)CC1 | -7.7%
17 | COc1ccc(N2CCN(C(=O)c3ccc(-n4nc(C)cc4C)cc3)CC2)cc1 | 2.6%
18 | c1ccc(N2CCN(c3nnnn3-c3ccccc3)CC2)cc1 | -3.6%

Row | SMILES | cytotoxicity
19 | CCOC(=O)c1sc(NC(=O)CSc2n[nH]c(-c3ccccc3)n2)c(C#N)c1C | -1.8%
20 | Cc1ccc2c(c1)c1c3n2CCN(C(=O)CN2CCN(C)CC2)C3CCC1 (stereo not given) | 42.5%
21 | Cc1ccc(S(=O)(=O)C(C#N)c2nc3ccccc3nc2N2CCCC2)cc1 (stereo not given) | 34.2%
22 | CC(=O)N1CCN(c2ccc(Nc3nc(C)nc4c3oc3ccccc34)cc2)CC1 | -3.4%
23 | CC1(C)CC(=O)C2=C(C1)Nc1ccccc1NC2c1ccccn1 (stereo not given) | -20%
24 | O=C(NCc1ccco1)C(Cc1ccccc1)N1C(=O)c2ccccc2C1=O (stereo not given) | -12.8%
25 | CCCC(=O)N1CCN(S(=O)(=O)c2cc(Cl)ccc2OC)CC1 | -3.6%
26 | CCC1CCCCN1c1nc(-c2ccncc2)nc2ccccc12 (stereo not given) | -15.6%
27 | COc1cc(S(=O)(=O)N(Cc2cccnc2)Cc2ccco2)ccc1-n1cnnn1 | 6.5%
28 | CC1CCCC(NC(=O)CSc2nnc(N)s2)C1C (stereo not given) | -4.3%
29 | O=C(Nc1nccs1)Oc1ccccc1 | 0.7%
30 | COc1cc2c(cc1OC)C1Cc3ccc(OC)c(OC)c3CN1CC2 (stereo not given) | -5%
31 | N#Cc1c(-c2ccco2)nc(SCc2ccc(F)cc2)[nH]c1=O | 68.9% (active)
32 | Cc1ccc2[nH]c3c(N4CCN(Cc5ccc6c(c5)OCO6)CC4)ncnc3c2c1 | 34.4%
33 | O=C(Nc1ccc2oc(=O)ccc2c1)c1cccnc1 | 7.9%
34 | CCN(CC)c1ccc2cc(C(=O)Nc3ccccn3)c(=O)oc2c1 | 18.9%
35 | COc1cccc(C2/C(=C(\O)c3ccc(OC)c(OC)c3)C(=O)C(=O)N2c2cc(C)on2)c1 (stereo not given) | 19.3%
